Measurements: PubChem BioAssay (NCI)
This is part of a sample that, as a whole, favours compounds with a hit. Of some 83,000 tested, about 20% had one in any assay.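 The endpoint reported here, percent growth, reads 100 for growth as untreated, 0 for no net growth and -100 for all cells dead.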 The source made the active and inactive calls. How the source made its calls: active means growth percent below 10; inactive means the rest.

How the values were obtained:
Test in all cases: NCI-60 one-dose screen, 48 h (100 = growth as untreated, 0 = no growth, -100 = all killed)
Details in all cases: 10 µM unless noted
SR leukemia = system: SR leukemia
RPMI-8226 leukemia = system: RPMI-8226 leukemia
OVCAR-8 ovarian = system: OVCAR-8 ovarian
OVCAR-5 ovarian = system: OVCAR-5 ovarian
OVCAR-4 ovarian = system: OVCAR-4 ovarian
SK-OV-3 ovarian = system: SK-OV-3 ovarian
IGROV1 ovarian = system: IGROV1 ovarian
OVCAR-3 ovarian = system: OVCAR-3 ovarian
HS 578T breast = system: HS 578T breast
NCI/ADR-RES ovarian = system: NCI/ADR-RES ovarian
T-47D breast = system: T-47D breast
BT-549 breast = system: BT-549 breast
MDA-MB-435 melanoma = system: MDA-MB-435 melanoma
SW-620 colon = system: SW-620 colon
HCT-116 colon = system: HCT-116 colon
HCC-2998 colon = system: HCC-2998 colon
KM12 colon = system: KM12 colon
MCF7 breast = system: MCF7 breast

Measured: growth

CC[C@@H](C)OC(=O)c1nn(C(C)=O)c2ccccc12
inactive: SR leukemia 110% | RPMI-8226 leukemia 107% | OVCAR-8 ovarian 92.7% | OVCAR-5 ovarian 101% | OVCAR-4 ovarian 103% | SK-OV-3 ovarian 114% | IGROV1 ovarian 110% | OVCAR-3 ovarian 112% | HS 578T breast 106% | NCI/ADR-RES ovarian 94.2% | T-47D breast 103% | BT-549 breast 105% | MDA-MB-435 melanoma 103% | SW-620 colon 107% | HCT-116 colon 104% | HCC-2998 colon 96.4% | KM12 colon 103%

O=C(CN1CCN(c2cc3c(cc2F)c(=O)c(C(=O)O)cn3C2CC2)CC1)Nc1cc(=O)[nH]c(=O)[nH]1
inactive: SR leukemia 102% | RPMI-8226 leukemia 108% | OVCAR-8 ovarian 101% | OVCAR-5 ovarian 96.4% | OVCAR-4 ovarian 113% | SK-OV-3 ovarian 110% | IGROV1 ovarian 96.4% | OVCAR-3 ovarian 113% | HS 578T breast 95.6% | NCI/ADR-RES ovarian 102% | T-47D breast 103% | BT-549 breast 83.3% | MDA-MB-435 melanoma 102% | SW-620 colon 95.4% | MCF7 breast 101% | HCT-116 colon 91.2% | KM12 colon 108%

Nc1nc2ccc(-c3nc4ccc5[nH]ncc5c4c4c3CCC4)cc2s1
active: RPMI-8226 leukemia -49% | SK-OV-3 ovarian -21.7% | HS 578T breast 7.12% | MDA-MB-435 melanoma -35.5% | SW-620 colon 6.95%
inactive: SR leukemia 20.7% | OVCAR-8 ovarian 28.6% | OVCAR-5 ovarian 47.6% | OVCAR-4 ovarian 19.3% | IGROV1 ovarian 21.4% | OVCAR-3 ovarian 39.4% | NCI/ADR-RES ovarian 27.8% | T-47D breast 31.2% | BT-549 breast 47.1% | MCF7 breast 13% | HCT-116 colon 15.9% | KM12 colon 25.1%
